The source of these data is PubChem BioAssay (NCI).

Assay [1] is described as follows: NCI Yeast Anticancer Drug Screen. Data for the rad50 strain (AID 155).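 Note: 0% = growth of vehicle-only cultures of the same strain.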 The note with it: S. cerevisiae rad50 strain growth inhibition, active compounds read high. The gist of the method: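 Cells are treated with compound, grown, and their growth is then scored against vehicle-only cultures of the same repair-deficient yeast strain.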
A short description of assay [2]: NCI Yeast Anticancer Drug Screen. Data for the mec2-1 strain (AID 157). The note with it: S. cerevisiae mec2-1 strain, active compounds read high. Put shortly: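 Using mec2-1 yeast: add compound, measure growth, express inhibition versus vehicle-treated cultures.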
Assay [3] is described as follows: NCI Yeast Anticancer Drug Screen. Data for the sgs1 mgt1 strain (AID 161).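 Note: 0% = growth of cultures given vehicle only.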 The note with it: S. cerevisiae sgs1 mgt1 strain, active compounds read high. The gist of the method: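 Yeast cells carrying a defined DNA-repair defect were exposed to test compounds. Growth inhibition was measured relative to vehicle-treated controls.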
A short description of assay [4]: NCI Yeast Anticancer Drug Screen. Data for the cln2 rad14 strain (AID 165).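 Note: 0% = growth equal to vehicle treated cultures.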 The note with it: S. cerevisiae cln2 rad14 strain, active compounds read high. The gist of the method: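 Yeast strain cln2 rad14, bearing defects in cell cycle control and DNA repair, serves as the test system; values reflect growth inhibition compared with vehicle.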
Assay [5] in a line: NCI Yeast Anticancer Drug Screen. Data for the bub3 strain (AID 167). The note with it: S. cerevisiae bub3 mutant strain, active compounds read high. The gist of the method: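 Part of a panel of yeast mutants defective in DNA damage repair or cell cycle regulation. Each strain is grown with compound, and inhibition is calculated relative to solvent-treated cultures.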
Assay [6] is described as follows: NCI Yeast Anticancer Drug Screen. Data for the mlh1 rad18 strain (AID 175). The note with it: S. cerevisiae mlh1 rad18 strain growth inhibition, active compounds read high. The gist of the method: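 Steps: expose repair-defective yeast to compound; measure growth; express inhibition against vehicle-treated controls.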
[7] abbreviates: at 5.0 µM (retest, dose inferred, filed as 0.5).
[8] abbreviates: at 50.0 µM (retest, dose inferred, filed as 5.0).

About 79,000 compounds went through this panel and 15% of them were active in at least one assay; those are over-represented in the sample as a whole. Values without a mark were called inactive. Active and inactive are the calls of the source. Cut-off read from the data, not from the text of the source: active = growth inhibition above about 70%; inactive = the rest.

Regarding `COc1ccc(OC)c(NC(=O)CCCC(=O)CC(=O)c2cccnc2)c1`, the growth inhibition in assay [1] (setting [7]) is 63%; in assay [1] (setting [8]), 62%; in assay [1] (at 50.0 µM), 4.45%; in assay [2] (setting [7]), 50%; in assay [2] (setting [8]), 53%; in assay [2] (at 50.0 µM), 1.8%. Besides, the growth inhibition in assay [3] (setting [7]) was 69%; in assay [3] (setting [8]), 70% (active); in assay [3] (at 50.0 µM), -5.2%; in assay [4] (setting [7]) it was 53%; in assay [4] (setting [8]), 55%; in assay [4] (at 50.0 µM) it was 39.8%. Also, the growth inhibition in assay [5] (setting [7]) is 57%; in assay [5] (setting [8]) it was 62%; in assay [5] (at 50.0 µM), -4.8%; in assay [6] (setting [7]), 63%; in assay [6] (setting [8]) it was 63%; in assay [6] (at 50.0 µM), -8.55%.
For the compound `Oc1ccc(SCc2cc(O)ccc2O)cc1`, the growth inhibition in assay [1] (setting [7]) is 9%; in assay [1] (setting [8]), 93% (active); in assay [1] (at 50.0 µM), 86% (active); in assay [2] (setting [7]), 8%; in assay [2] (setting [8]), 73% (active); in assay [2] (at 50.0 µM) it was 91.2% (active). The growth inhibition in assay [3] (setting [7]) was -17%; in assay [3] (setting [8]), 48%; in assay [3] (at 50.0 µM) it was 84.5% (active); in assay [4] (setting [7]) it was -13%; in assay [4] (setting [8]) it was 69%; in assay [4] (at 50.0 µM), 66%. Also, the growth inhibition in assay [5] (setting [7]) is -26%; in assay [5] (setting [8]), 73% (active); in assay [5] (at 50.0 µM), 86.7% (active); in assay [6] (setting [7]), 10%; in assay [6] (setting [8]), 86% (active); in assay [6] (at 50.0 µM), 82.1% (active).
Regarding `COc1ccccc1C(=O)c1ccc2ccccc2c1`, the growth inhibition is -3% in assay [1] (setting [7]); 71% (active) in assay [1] (setting [8]); 47.2% in assay [1] (at 50.0 µM); -10% in assay [2] (setting [7]); 85% (active) in assay [2] (setting [8]); 73% (active) in assay [2] (at 50.0 µM). The growth inhibition is 0% in assay [3] (setting [7]); 83% (active) in assay [3] (setting [8]); 61.8% in assay [3] (at 50.0 µM); -6% in assay [4] (setting [7]); 9% in assay [4] (setting [8]); -17.1% in assay [4] (at 50.0 µM). In addition, the growth inhibition is 3% in assay [5] (setting [7]); 74% (active) in assay [5] (setting [8]); 83.6% (active) in assay [5] (at 50.0 µM); -15% in assay [6] (setting [7]); 55% in assay [6] (setting [8]); 42.3% in assay [6] (at 50.0 µM).
`Cc1ccccc1-n1c(N)c(-c2nc3ccccc3[nH]2)sc1=S`: the growth inhibition was 36% in assay [1] (setting [7]); 45% in assay [1] (setting [8]); 81.2% (active) in assay [1] (at 50.0 µM); 22% in assay [2] (setting [7]); 50% in assay [2] (setting [8]); 70.7% (active) in assay [2] (at 50.0 µM). Further, the growth inhibition was 42% in assay [3] (setting [7]); 57% in assay [3] (setting [8]); 68.2% in assay [3] (at 50.0 µM); 37% in assay [4] (setting [7]); 44% in assay [4] (setting [8]); 70.4% (active) in assay [4] (at 50.0 µM). For the same compound, the growth inhibition is 41% in assay [5] (setting [7]); 55% in assay [5] (setting [8]); 83.1% (active) in assay [5] (at 50.0 µM); 42% in assay [6] (setting [7]); 61% in assay [6] (setting [8]); 80.2% (active) in assay [6] (at 50.0 µM).
Turning to `O=S1(=O)CCN(c2ccccc2CC(c2c[nH]c3ccccc23)c2c[nH]c3ccccc23)CC1`, the growth inhibition in assay [1] (setting [7]) was 29%; in assay [1] (setting [8]), 90% (active); in assay [1] (at 50.0 µM), 88.5% (active); in assay [2] (setting [7]), -5%; in assay [2] (setting [8]) it was 73% (active); in assay [2] (at 50.0 µM), 74.8% (active). For the same compound, the growth inhibition is 3% in assay [3] (setting [7]); 79% (active) in assay [3] (setting [8]); 87.7% (active) in assay [3] (at 50.0 µM); 5% in assay [4] (setting [7]); 62% in assay [4] (setting [8]); 86.2% (active) in assay [4] (at 50.0 µM). Further, the growth inhibition in assay [5] (setting [7]) is 14%; in assay [5] (setting [8]), 89% (active); in assay [5] (at 50.0 µM), 90.6% (active); in assay [6] (setting [7]) it was 34%; in assay [6] (setting [8]) it was 94% (active); in assay [6] (at 50.0 µM), 91.9% (active).
`Nc1nc(=Nc2ccccc2)ss1`: the growth inhibition is -12% in assay [1] (setting [7]); 99% (active) in assay [1] (setting [8]); 84.8% (active) in assay [1] (at 50.0 µM); 6% in assay [2] (setting [7]); 100% (active) in assay [2] (setting [8]); 71.1% (active) in assay [2] (at 50.0 µM). Further, the growth inhibition in assay [3] (setting [7]) is 0%; in assay [3] (setting [8]), 99% (active); in assay [3] (at 50.0 µM) it was 86.5% (active); in assay [4] (setting [7]), -7%; in assay [4] (setting [8]), 99% (active); in assay [4] (at 50.0 µM) it was 45.4%. The growth inhibition in assay [5] (setting [7]) was -11%; in assay [5] (setting [8]), 100% (active); in assay [5] (at 50.0 µM), 57.5%; in assay [6] (setting [7]), 12%; in assay [6] (setting [8]), 99% (active); in assay [6] (at 50.0 µM), 78.7% (active).
For the compound `Cc1c2cc[n+](C)cc2c(C)c2c1[nH]c1ccc(Cl)cc12`, the growth inhibition in assay [1] (setting [7]) is 43%; in assay [1] (setting [8]), 97% (active); in assay [1] (at 50.0 µM) it was 90.2% (active); in assay [2] (setting [7]) it was 28%; in assay [2] (setting [8]), 99% (active); in assay [2] (at 50.0 µM), 92.4% (active). Moreover, the growth inhibition in assay [3] (setting [7]) was 48%; in assay [3] (setting [8]), 99% (active); in assay [3] (at 50.0 µM), 93% (active); in assay [4] (setting [7]) it was 35%; in assay [4] (setting [8]) it was 98% (active); in assay [4] (at 50.0 µM), 92.1% (active). Moreover, the growth inhibition in assay [5] (setting [7]) was 42%; in assay [5] (setting [8]), 99% (active); in assay [5] (at 50.0 µM), 91.6% (active); in assay [6] (setting [7]) it was 51%; in assay [6] (setting [8]), 99% (active); in assay [6] (at 50.0 µM), 91% (active).
Consider `NNC(=O)N/N=C(/CC1(O)C(=O)Nc2ccc(Br)cc21)c1ccccc1` (stereo not given), for which the growth inhibition is -1% in assay [1] (setting [7]); 83% (active) in assay [1] (setting [8]); 88.3% (active) in assay [1] (at 50.0 µM); 1% in assay [2] (setting [7]); 66% in assay [2] (setting [8]); 83.8% (active) in assay [2] (at 50.0 µM). Further, the growth inhibition in assay [3] (setting [7]) is -2%; in assay [3] (setting [8]), 86% (active); in assay [3] (at 50.0 µM), 89.6% (active); in assay [4] (setting [7]), -5%; in assay [4] (setting [8]) it was 48%; in assay [4] (at 50.0 µM), 10.2%. Also, the growth inhibition in assay [5] (setting [7]) was 8%; in assay [5] (setting [8]), 91% (active); in assay [5] (at 50.0 µM), 81.3% (active); in assay [6] (setting [7]), 0%; in assay [6] (setting [8]), 71% (active); in assay [6] (at 50.0 µM), 93.7% (active).
In the case of `COc1ccc(CN2COc3c(cc(Cl)c4cccnc34)C2)cc1`, the growth inhibition is 6% in assay [1] (setting [7]); 98% (active) in assay [1] (setting [8]); 99.5% (active) in assay [1] (at 50.0 µM); -2% in assay [2] (setting [7]); 91% (active) in assay [2] (setting [8]); 99.6% (active) in assay [2] (at 50.0 µM). Moreover, the growth inhibition in assay [3] (setting [7]) is 1%; in assay [3] (setting [8]), 98% (active); in assay [3] (at 50.0 µM), 99.7% (active); in assay [4] (setting [7]), 4%; in assay [4] (setting [8]), 99% (active); in assay [4] (at 50.0 µM), 99.2% (active). For the same compound, the growth inhibition in assay [5] (setting [7]) was -2%; in assay [5] (setting [8]) it was 99% (active); in assay [5] (at 50.0 µM) it was 99.4% (active); in assay [6] (setting [7]), 8%; in assay [6] (setting [8]), 99% (active); in assay [6] (at 50.0 µM), 99.5% (active).
Take `Cc1cc(NC(=S)SCc2ccc3c(c2)OCO3)ccc1Cl`: the growth inhibition in assay [1] (setting [7]) is 31%; in assay [1] (setting [8]), 98% (active); in assay [1] (at 50.0 µM), 91.5% (active); in assay [2] (setting [7]) it was 16%; in assay [2] (setting [8]), 99% (active); in assay [2] (at 50.0 µM), 91.8% (active). In addition, the growth inhibition was 44% in assay [3] (setting [7]); 98% (active) in assay [3] (setting [8]); 91.5% (active) in assay [3] (at 50.0 µM); 38% in assay [4] (setting [7]); 98% (active) in assay [4] (setting [8]); 89.7% (active) in assay [4] (at 50.0 µM). Moreover, the growth inhibition in assay [5] (setting [7]) was 52%; in assay [5] (setting [8]), 99% (active); in assay [5] (at 50.0 µM), 91% (active); in assay [6] (setting [7]) it was 24%; in assay [6] (setting [8]) it was 97% (active); in assay [6] (at 50.0 µM), 90.2% (active).
